In PubChem BioAssay AID1159580 (chemical genetic matrix, 2015):
In all, about 5,500 compounds went through this assay and about 2,000 (36%) were called active. Another 18% or so got no clear call; they are omitted. No stated cut-off is given here; in the data, active means normalized growth mostly below about 0.91 (no sharp cut-off); inconclusive means no clear call, values can overlap the other calls; inactive means mostly above about 0.92. This is one part of the list.

Assay: chemical genetic growth profiling, strain panel (AID 1159580);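 further: tested at 20 µM; growth read once vehicle control cultures reached saturation at 30 °C; 1 = growth at the plate median or of vehicle wells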
Conditions: growth OD

Measured: normalized growth

NCC(O)CC(=O)O (centres undefined)
inactive: S. cerevisiae deletion strains, locus YKL009W, strain mrt4, stronger effect = lower value 0.991 | S. cerevisiae deletion strains, locus YKL068W, stronger effect = lower value 0.999 | S. cerevisiae deletion strains, locus YKL085W, strain MDH1 (second series), stronger effect = lower value 1 | S. cerevisiae deletion strains, locus YKL085W, strain MDH1, stronger effect = lower value 1 | S. cerevisiae deletion strains, locus YKL160W, strain elf1, stronger effect = lower value 1.02 | S. cerevisiae deletion strains, locus YKL190W, strain CNB1, stronger effect = lower value 1.02 | S. cerevisiae deletion strains, locus YKR001C, strain vps1, stronger effect = lower value 1 | S. cerevisiae deletion strains, locus YKR026C, strain gcn3, stronger effect = lower value 0.959 | S. cerevisiae deletion strains, locus YKR091W, strain srl3, stronger effect = lower value 0.974 | S. cerevisiae deletion strains, locus YLL001W, strain dnm1, stronger effect = lower value 0.987 | S. cerevisiae deletion strains, locus YLL026W, stronger effect = lower value 0.996 | S. cerevisiae deletion strains, locus YLL041C, strain sdh2, stronger effect = lower value 1 | S. cerevisiae deletion strains, locus YLR027C, strain aat2, stronger effect = lower value 0.97 | S. cerevisiae deletion strains, locus YLR039C, strain RIC1, stronger effect = lower value 1.04 | S. cerevisiae deletion strains, locus YLR058C, strain SHM2, stronger effect = lower value 1.02 | S. cerevisiae deletion strains, locus YLR102C, strain apc9, stronger effect = lower value 1 | S. cerevisiae deletion strains, locus YLR113W, strain HOG1, stronger effect = lower value 0.976 | S. cerevisiae deletion strains, locus YLR221C, strain rsa3, stronger effect = lower value 1.01 | S. cerevisiae deletion strains, locus YLR258W, strain gsy2, stronger effect = lower value 1 | S. cerevisiae deletion strains, locus YLR262C, strain YPT6 (second series), stronger effect = lower value 1 | S. cerevisiae deletion strains, locus YLR262C, strain YPT6, stronger effect = lower value 1.03 | S. cerevisiae deletion strains, locus YLR268W, strain sec22, stronger effect = lower value 0.998 | S. cerevisiae deletion strains, locus YLR320W, strain mms22, stronger effect = lower value 1 | S. cerevisiae deletion strains, locus YLR330W, strain CHS5, stronger effect = lower value 1.01 | S. cerevisiae deletion strains, locus YLR342W, strain FKS1 (second series), stronger effect = lower value 1.02 | S. cerevisiae deletion strains, locus YLR342W, strain FKS1, stronger effect = lower value 0.968 | S. cerevisiae deletion strains, locus YLR357W, strain rsc2, stronger effect = lower value 0.972 | S. cerevisiae deletion strains, locus YLR370C, strain arc18, stronger effect = lower value 0.973 | S. cerevisiae deletion strains, locus YLR371W, strain rom2, stronger effect = lower value 1 | S. cerevisiae deletion strains, locus YLR384C, strain iki3, stronger effect = lower value 0.979 | S. cerevisiae deletion strains, locus YLR418C, strain cdc73, stronger effect = lower value 0.988 | S. cerevisiae deletion strains, locus YML016C, strain PPZ1, stronger effect = lower value 1.01 | S. cerevisiae deletion strains, locus YML032C, strain rad52, stronger effect = lower value 1.01 | S. cerevisiae deletion strains, locus YML120C, strain ndi1, stronger effect = lower value 0.994 | S. cerevisiae deletion strains, locus YML124C, strain tub3, stronger effect = lower value 1 | S. cerevisiae deletion strains, locus YMR058W, strain fet3, stronger effect = lower value 0.972 | S. cerevisiae deletion strains, locus YMR078C, strain ctf18, stronger effect = lower value 1 | S. cerevisiae deletion strains, locus YMR125W, strain sto1, stronger effect = lower value 0.958 | S. cerevisiae deletion strains, locus YMR129W, stronger effect = lower value 0.978 | S. cerevisiae deletion strains, locus YMR205C, strain PFK2, stronger effect = lower value 0.965 | S. cerevisiae deletion strains, locus YMR223W, strain ubp8, stronger effect = lower value 1 | S. cerevisiae deletion strains, locus YMR231W, strain pep5, stronger effect = lower value 0.968 | S. cerevisiae deletion strains, locus YMR263W, strain SAP30, stronger effect = lower value 1.01 | S. cerevisiae deletion strains, locus YMR307W, strain GAS1, stronger effect = lower value 0.988 | S. cerevisiae deletion strains, locus YNL067W, strain RPL9B, stronger effect = lower value 1.01 | S. cerevisiae deletion strains, locus YNL071W, strain lat1, stronger effect = lower value 0.981 | S. cerevisiae deletion strains, locus YNL128W, strain TEP1, stronger effect = lower value 1.02 | S. cerevisiae deletion strains, locus YNL183C, strain NPR1, stronger effect = lower value 0.931 | S. cerevisiae deletion strains, locus YNL209W, strain ssb2, stronger effect = lower value 0.985 | S. cerevisiae deletion strains, locus YNL233W, strain BNI4, stronger effect = lower value 1.04 | S. cerevisiae deletion strains, locus YNL248C, strain rpa49, stronger effect = lower value 1.02 | S. cerevisiae deletion strains, locus YNL250W, strain rad50, stronger effect = lower value 0.99 | S. cerevisiae deletion strains, locus YNL271C, strain bni1, stronger effect = lower value 0.992 | S. cerevisiae deletion strains, locus YNL298W, strain CLA4, stronger effect = lower value 0.992 | S. cerevisiae deletion strains, locus YNL307C, strain MCK1, stronger effect = lower value 1.01 | S. cerevisiae deletion strains, locus YNL322C, strain KRE1 (second series), stronger effect = lower value 0.958 | S. cerevisiae deletion strains, locus YNL322C, strain KRE1, stronger effect = lower value 1.02 | S. cerevisiae deletion strains, locus YNR049C, strain mso1, stronger effect = lower value 0.983 | S. cerevisiae deletion strains, locus YNR052C, strain pop2, stronger effect = lower value 1 | S. cerevisiae deletion strains, locus YOL006C, strain TOP1, stronger effect = lower value 0.988 | S. cerevisiae deletion strains, locus YOL012C, strain htz1 0.788 | S. cerevisiae deletion strains, locus YOL147C, strain pex11, stronger effect = lower value 1 | S. cerevisiae deletion strains, locus YOR001W, strain rrp6, stronger effect = lower value 1.02 | S. cerevisiae deletion strains, locus YOR061W, strain CKA2, stronger effect = lower value 1.01 | S. cerevisiae deletion strains, locus YOR069W, strain VPS5, stronger effect = lower value 1.01 | S. cerevisiae deletion strains, locus YOR070C, strain gyp1, stronger effect = lower value 0.991 | S. cerevisiae deletion strains, locus YOR080W, strain dia2, stronger effect = lower value 0.979 | S. cerevisiae deletion strains, locus YOR083W, strain WHI5, stronger effect = lower value 1.03 | S. cerevisiae deletion strains, locus YOR106W, strain vam3, stronger effect = lower value 0.978 | S. cerevisiae deletion strains, locus YOR136W, strain idh2, stronger effect = lower value 1 | S. cerevisiae deletion strains, locus YOR144C, strain elg1, stronger effect = lower value 0.999 | S. cerevisiae deletion strains, locus YOR184W, strain ser1, stronger effect = lower value 1 | S. cerevisiae deletion strains, locus YOR231W, strain MKK1, stronger effect = lower value 1.02 | S. cerevisiae deletion strains, locus YOR265W, strain rbl2, stronger effect = lower value 0.989 | S. cerevisiae deletion strains, locus YOR270C, strain vph1, stronger effect = lower value 0.987 | S. cerevisiae deletion strains, locus YOR290C, strain snf2, stronger effect = lower value 0.938 | S. cerevisiae deletion strains, locus YOR316C, strain cot1, stronger effect = lower value 1.01 | S. cerevisiae deletion strains, locus YPL051W, strain arl3, stronger effect = lower value 1.02 | S. cerevisiae deletion strains, locus YPL078C, strain atp4, stronger effect = lower value 0.998 | S. cerevisiae deletion strains, locus YPL106C, strain sse1, stronger effect = lower value 0.985 | S. cerevisiae deletion strains, locus YPL240C, strain hsp82, stronger effect = lower value 1 | S. cerevisiae deletion strains, locus YPL241C, strain CIN2, stronger effect = lower value 1.01 | S. cerevisiae deletion strains, locus YPL256C, strain CLN2, stronger effect = lower value 1.01 | S. cerevisiae deletion strains, locus YPR119W, strain clb2, stronger effect = lower value 0.996 | S. cerevisiae deletion strains, locus YPR141C, strain kar3, stronger effect = lower value 0.994 | S. cerevisiae deletion strains, locus YPR163C, strain tif3, stronger effect = lower value 0.993 | S. cerevisiae deletion strains, locus YPR167C, strain met16, stronger effect = lower value 0.995 | S. cerevisiae deletion strains, strain wtn01, stronger effect = lower value 0.99 | S. cerevisiae strains, strain wild type, stronger effect = lower value 1.02
